The supplement of paper PMC5662767
Where a name gives a salt, the structure may show the parent alone.

Test system: Drosophila S2 cl14 SmoIP sensor cells
Test: normalized SmoIP GFP fluorescence (untreated unstimulated = 0%, untreated Hh-stimulated = 100%); higher = more Smo activation sensor fluorescence
Settings: stimulation: mock conditioned medium (-Hh); compound concentration: 2 uM; 24 h
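Also: flow cytometry read-out as median GFP intensity of gated cells, compounds added 30 min before Hh-conditioned or mock medium, mock-treated cells serving as unstimulated baseline.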

Row | Structure (SMILES) | normalized SmoIP GFP fluorescence [%]
1 | COc1cc(F)c(C(C)C)cc1-c1ccc(C(F)(F)F)cc1CN1C(=O)O[C@H](c2cc(C(F)(F)F)cc(C(F)(F)F)c2)[C@@H]1C [anacetrapib-mk-0859] | -8.59
2 | CC(=O)S[C@@H]1CC2=CC(=O)CC[C@]2(C)[C@H]2CC[C@@]3(C)[C@@H](CC[C@@]34CCC(=O)O4)[C@H]12 [spironolactone] | -4.58
3 | CCOC(=O)c1ccc(OC(=O)CCCCCNC(=N)N)cc1 [gabexate-mesylate] | -12.6
4 | C[C@H](N[C@@H](CCc1ccccc1)C(=O)O)C(=O)N1CCC[C@H]1C(=O)O [Enalaprilat] | -0.265
5 | NC(=O)c1ccc(N(C(N)=O)c2c(F)cccc2F)nc1-c1ccc(F)cc1F | -3.5
6 | CNCCC(Oc1ccc(C(F)(F)F)cc1)c1ccccc1 (stereo not drawn) [Fluoxetine-hydrochloride] | 1.89
7 | O=c1cc(-c2ccccc2)oc2cc(O)c(O)c(O)c12 [Baicalein] | 1.24
8 | C=CC(=O)Nc1cccc(Oc2nc(Nc3ccc(N4CCN(C)CC4)cc3OC)ncc2Cl)c1 | 19.1
9 | CCCCCCCCCCCCc1ccc(S(=O)(=O)Nc2nncs2)cc1 | 1.03
10 | Nc1c(Br)cc(Br)cc1CN[C@H]1CC[C@H](O)CC1 [ambroxol-hcl] | -2.82
11 | CCCCCCCN(CC)CCCC(O)c1ccc(NS(C)(=O)=O)cc1 (stereo not drawn) [ibutilide-fumarate] | -6.16
12 | Cn1c(Nc2ccc(C(F)(F)F)cc2)nc2cc(Oc3ccnc(-c4ncc(C(F)(F)F)[nH]4)c3)ccc21 | 2.32
13 | CCCNS(=O)(=O)Nc1ncnc(OCCOc2ncc(Br)cn2)c1-c1ccc(Br)cc1 [macitentan] | 15.2
14 | NC(N)=N/N=C/c1c(Cl)cccc1Cl [guanabenz-wy-8678-acetate] | -4.7
15 | COc1cc2ncnc(Sc3nnc(C)s3)c2cc1OC [sklb1002] | -0.491
16 | c1ccc2c(CC3=NCCN3)cccc2c1 [Naphazoline-hydrochloride-Naphcon] | -11.6
17 | Cc1cc(-c2ncc(CC(=O)Nc3ccc(-c4cnccn4)cn3)cc2C)ccn1 | -1.23
18 | CNC(=O)c1ccccc1Nc1nc(Nc2ccc(N3CCOCC3)cc2OC)ncc1Cl | 22.3
19 | O=C(NC[C@H](O)CO)c1ccncc1Nc1ccc(I)cc1F | 46.7

Row | Structure (SMILES) | normalized SmoIP GFP fluorescence [%]
20 | O=c1sn(-c2cccc3ccccc23)c(=O)n1Cc1ccccc1 [tideglusib] | -0.264
21 | CCCNC(=O)Nc1ccc(Oc2ncnc3cc(OC)c(OC)cc23)cc1Cl | -6.51
22 | CCC(=O)N1CCN(c2ccc(-n3c(=O)ccc4cnc5ccc(-c6cnc7ccccc7c6)cc5c43)cc2C(F)(F)F)CC1 [torin-1] | -12.5
23 | COc1ccc(CNC(=O)Nc2ncc([N+](=O)[O-])s2)cc1 | -11
24 | NC(=O)N1c2ccccc2CC(=O)c2ccccc21 [Oxcarbazepine] | 2.97
25 | Nc1nccc2c1ncn2[C@@H]1C=C(CO)[C@@H](O)[C@H]1O [3-deazaneplanocin-a-dznep] | 0.702
26 | CC(=O)Oc1cc(C(F)(F)F)ccc1C(=O)O [triflusal] | -4.58
27 | CCN(CC)CCNC(=O)c1c(C)[nH]c(/C=C2\C(=O)Nc3ccc(F)cc32)c1C [Sunitinib-Malate-(Sutent)] | 90.8
28 | CCN1CCN(Cc2ccc(Nc3ncc(F)c(-c4cc(F)c5nc(C)n(C(C)C)c5c4)n3)nc2)CC1 | 50.1
29 | COc1c(C)cnc(Cn2cnc3c(Cl)nc(N)nc32)c1C | 34.5
30 | COc1ccc(Cn2ccc3ccc(C(=O)NO)cc32)cc1 | -8.59
31 | c1cncc(CN2CCC(n3ncc4c(N5CCOCC5)nc(-c5ccc6[nH]ccc6c5)nc43)CC2)c1 | -4.53
32 | CCN1CCCC1CNC(=O)c1cc(S(=O)(=O)CC)c(N)cc1OC (stereo not drawn) [Amisulpride] | 3.51
33 | CC(C)NCC(O)c1ccc(O)c(O)c1 (stereo not drawn) [Isoprenaline-hydrochloride] | -14.1
34 | O=c1ncccn1[C@@H]1O[C@H](CO)[C@@H](O)[C@H]1O [zebularine] | -3.16
35 | C[C@@H]1C[C@H]2[C@@H]3CCC4=CC(=O)C=C[C@]4(C)[C@@]3(F)[C@@H](O)C[C@]2(C)[C@@]1(O)C(=O)CO [Dexamethasone] | 5.66
36 | CN1CCC(CNc2ccc3ncc(-c4cccc(OC(F)(F)F)c4)n3n2)CC1 | 5.38
37 | O=C1NC(=O)C(=Cc2ccc(-c3ccc(F)cc3)o2)S1 (stereo in doubt) | -2.48
38 | CO[C@H]1C[C@@H]2CC[C@@H](C)[C@@](O)(O2)C(=O)C(=O)N2CCCC[C@H]2C(=O)O[C@H]([C@H](C)C[C@@H]2CC[C@@H](OP(C)(C)=O)[C@H](OC)C2)CC(=O)[C@H](C)/C=C(\C)[C@@H](O)[C@@H](OC)C(=O)[C@H](C)C[C@H](C)/C=C/C=C/C=C/1C [Deforolimus] | -8.56
